Source: PubChem (several laboratories)
NCOA3 inh – SRC3 coactivator transcriptional activity inhibitors, primary screen, cell-based, luminescence; Nuclear receptor coactivator 3 (Homo sapiens), Q9Y6Q9; HEK293 GAL4-SRC3 luciferase reporter; hit rate 0.17% among 360,000; inhibition, % at 3.6 µM; AID 588352, 2011;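 active means inhibition above a per-campaign cutoff, the mean of all compounds plus 3 SD, cut at about 60% in these data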;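 further: 0% = DMSO-treated cells and 100% = gossypol-treated cells at 36 µM; higher means less SRC3-driven luciferase light from the GAL4 reporter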
NR2F2 inh – NR2F2 transcriptional activity inhibitors, primary screen, cell-based, luciferase reporter, HEK293T, luminescence | HEK293T NGFI-A luciferase reporter | inhibition, % at 8.6 µM | hit rate 0.7% among 370,000 | COUP transcription factor 2 (Homo sapiens), P24468;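 active means inhibition above a per-plate cutoff, mean inhibition of test wells between control levels plus 3 SD, cut at about 38% in these data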;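 further: cells cotransfected with COUP-TFII expression vector driving the NGFI-A reporter; 0% = median of COUP-TF2 test wells and 100% = reporter-only cells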
Target sequence (P24468 whole entry, looked up): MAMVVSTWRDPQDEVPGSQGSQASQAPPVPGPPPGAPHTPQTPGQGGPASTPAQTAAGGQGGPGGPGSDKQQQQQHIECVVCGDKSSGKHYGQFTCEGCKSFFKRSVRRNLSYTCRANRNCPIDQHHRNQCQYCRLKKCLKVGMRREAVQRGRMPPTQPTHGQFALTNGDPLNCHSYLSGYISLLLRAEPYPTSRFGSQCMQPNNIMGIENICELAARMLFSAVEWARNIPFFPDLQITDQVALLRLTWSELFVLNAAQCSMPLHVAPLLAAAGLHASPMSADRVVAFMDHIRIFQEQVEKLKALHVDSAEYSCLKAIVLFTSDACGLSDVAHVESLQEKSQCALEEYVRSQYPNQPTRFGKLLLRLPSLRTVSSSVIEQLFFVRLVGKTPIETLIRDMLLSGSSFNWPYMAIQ
Gli-Sufu antag – Gli-Sufu pathway antagonists, primary screen, luciferase luminescence, Sufu-KO-LIGHT cells, uHTS | Sufu-KO-LIGHT fibroblasts, Gli luciferase reporter luminescence | hit rate 0.74% among 340,000 | AID 588413, 2011 | inhibition, % at 5 µM;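 active means inhibition above about 55%, limit read from the data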;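 further: 0% = DMSO-treated cells and 100% = wells with medium but no cells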
NR5A2 inv ag – LRH-1 (NR5A2) inverse agonists, primary screen, cell-based, luminescence, HEK293T, StAR-luciferase reporter | Nuclear receptor subfamily 5 group A member 2 (Homo sapiens), O00482 | LRH-1 transfected, 24 h | inhibition, % at 3.6 µM | hit rate 0.13% among 360,000;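 active means inhibition above the mean inhibition of all tested compounds plus 3 SD, cut at about 73% in these data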;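 further: 0% = DMSO wells and 100% = reporter-only cells lacking LRH-1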
NCOA1 inh – SRC1 coactivator transcriptional activity inhibitors, primary screen, cell-based, luminescence; Nuclear receptor coactivator 1 (Homo sapiens), Q15788; HEK293 GAL4-SRC1 luciferase reporter; inhibition, % at 3.6 µM; hit rate 0.12% among 360,000;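 active means inhibition above the campaign mean plus 3 SD, with each screening campaign given its own cutoff, cut at about 60% in these data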;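 further: 0% = DMSO treated cells and 100% = gossypol at 36 µM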
SRC2 inh – inhibition of GAL4-SRC2 driven luciferase reporter, primary screen, SRC2 inhibitor project, cell-based, luminescence. hit rate 0.17% among 370,000. HEK293 GAL4-SRC2 luciferase reporter. inhibition, % at 9 µM;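 active means inhibition above the mean inhibition of all tested compounds plus 3 SD, set per campaign, cut at about 52% in these data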;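 further: 0% = DMSO treated cells and 100% = cells given Gossypol at 36 µM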
Gli-Sufu confirm – Gli-SUFU pathway antagonists, confirmation, single concentration, luciferase luminescence, Sufu-KO-LIGHT cells; hit rate 40% among 2,500; shares compounds with Gli-Sufu antag; Gli luciferase reporter; inhibition, % at 5 µM;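 active means mean inhibition at 5 µM reaching about 45%, limit read from the data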;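 further: plate controls were DMSO-treated cells for no effect and wells lacking cells for full effect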
Gli cytotox – cytotoxicity in Sufu-KO-LIGHT cells, confirmation, cytotoxicity control for Gli-SUFU antagonist project, cell-based, ATP luminescence, single concentration; shares compounds with Gli-Sufu antag; hit rate 32% among 2,500; cytotoxicity, % at 5 µM;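 active means mean cytotoxicity at 5 µM above about 25%, limit read from the data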;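 further: cells exposed to compound overnight for roughly 16 to 18 hours; plate controls were DMSO wells with cells for no effect and medium without cells for full effect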
Wnt3a cs – Wnt3a reporter signal inhibition, confirmation, counter-screen for Gli-SUFU antagonist project, Wnt-LIGHT cells, luminescence, single concentration. Wnt3a-driven luciferase reporter. inhibition, % at 6.25 µM. hit rate 20% among 2,500. AID 651995, 2013. shares compounds with Gli-Sufu antag;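 active means mean inhibition above about 25%, limit read from the data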
Gal4-VP16 ctr – Gal4-VP16 luciferase reporter inhibitors, counter-screen for COUP-TFII antagonist project, cell-based, luminescence, HEK293; shares compounds with NR2F2 inh; inhibition, % at 8.5 µM; hit rate 25% among 2,500; in the data active means inhibition above about 13%
NR2F2 inh conf – NR2F2 transcriptional activity inhibitors, confirmation, cell-based, luciferase reporter, HEK293, triplicate; inhibition, % at 8.5 µM; shares compounds with NR2F2 inh; HEK293 NGFI-A luciferase reporter, luminescence; hit rate 45% among 2,500;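 active means mean inhibition over three repeats above a set limit taken from the earlier primary screen, cut at about 38% in these data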;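 further: 100% = cells given the luciferase reporter alone without the COUP-TF2 vector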
* marks the source's active call; other numbers are inactive results. In the library only some 1.2% were active in any assay of this set; here they are far more common.

What do the screens show for `COP(=O)(O)[C@@H](CC(C)C)NC(=O)OCc1ccccc1`?
NR2F2 inh: 1.0; SRC2 inh: -20.1

How did COC(=O)[C@]12C[C@H](CC(=O)NCc3ccc(OC)c(OC)c3)C(=O)N(Cc3ccccc3)C1=C[C@H](COCc1ccccc1)O[C@@H]2C do in these assays?
NR2F2 inh: 8.6; SRC2 inh: 5.2

What do the screens show for `Cc1ccc(NC(=O)Nn2cnnc2)cc1Cl`?
NCOA3 inh: -24.4; NR2F2 inh: 7.6; Gli-Sufu antag: -9.6; NR5A2 inv ag: 6.5; NCOA1 inh: -8.7; SRC2 inh: -6.4

What do the screens show for `Cc1ccc(-c2cc3cccc[n+]3cc2-c2ccc(C)cc2)cc1`?
NCOA3 inh: 55.4; NR2F2 inh: 65.9*; Gli-Sufu antag: 86.4*; NR5A2 inv ag: 84.4*; NCOA1 inh: 50.7; SRC2 inh: 1.4; Gli-Sufu confirm: 89.5*; Gli cytotox: 27.3*; Wnt3a cs: 48.1*; Gal4-VP16 ctr: 7.8; NR2F2 inh conf: 53.9*

How did CC#CC[N+](C)(C)CCCCCCCCCCCC do in these assays?
NCOA3 inh: 34.3; NR2F2 inh: 44.1*; Gli-Sufu antag: 87.7*; NR5A2 inv ag: 54.7; NCOA1 inh: 32.8; SRC2 inh: 2.1; Gli-Sufu confirm: 88.6*; Gli cytotox: 31.2*; Wnt3a cs: 16.8; Gal4-VP16 ctr: 7.2; NR2F2 inh conf: 26.8

How did CCN1CCN(C(=O)c2c(-c3ccccc3)noc2C)CC1 do in these assays?
NCOA3 inh: -1.6; NR2F2 inh: -1.6; Gli-Sufu antag: 25.9; NR5A2 inv ag: 5.2; NCOA1 inh: -75.9; SRC2 inh: 4.2

Results for CCc1ccc(-c2cc(C)no2)cc1S(=O)(=O)NCCN1CCC(C)CC1 ?
NCOA3 inh: -6.6; NR2F2 inh: -15.2; Gli-Sufu antag: -6.5; NR5A2 inv ag: -3.0; NCOA1 inh: -18.1; SRC2 inh: -30.0

How did Cc1nc2c(-c3ccc(Cl)cc3)cnn2c(N)c1-c1ccc(F)cc1 do in these assays?
NCOA3 inh: 49.6; NR2F2 inh: 52.4*; Gli-Sufu antag: 62.7*; NR5A2 inv ag: 29.1; NCOA1 inh: 49.5; SRC2 inh: 42.3; Gli-Sufu confirm: 81.3*; Gli cytotox: 18.4; Wnt3a cs: 84.3*; Gal4-VP16 ctr: 0.8; NR2F2 inh conf: 68.1*

What do the screens show for `Cc1cc(C)nc(/N=C(\N)Nc2cccc(OCc3ccccc3)c2)n1`?
NCOA3 inh: 14.0; NR2F2 inh: 27.4; Gli-Sufu antag: 18.9; NR5A2 inv ag: 24.4; NCOA1 inh: -20.9; SRC2 inh: 11.3

Results for Cc1oc(-c2ccc(Cl)cc2)nc1CN1CCCC(C(=O)NC2CC2)C1 (stereo not drawn) ?
NCOA3 inh: -18.6; NR2F2 inh: 6.5; Gli-Sufu antag: 10.0; NR5A2 inv ag: 6.6; NCOA1 inh: 6.5; SRC2 inh: 16.3

What do the screens show for `Cc1cc(N2CCCC2=O)cc(C)c1S(=O)(=O)NCCOc1ccc(C(C)(C)C)cc1`?
NCOA3 inh: 26.1; NR2F2 inh: 43.6*; Gli-Sufu antag: 74.8*; NR5A2 inv ag: -4.0; NCOA1 inh: -137.1; SRC2 inh: 18.9; Gli-Sufu confirm: 71.8*; Gli cytotox: 43.6*; Wnt3a cs: -1.9; Gal4-VP16 ctr: -0.9; NR2F2 inh conf: 18.6

How did CCc1ccc(/C=C/c2c[nH]c3ccccc23)[n+](CC)c1 do in these assays?
NCOA3 inh: 39.0; NR2F2 inh: 40.3*; Gli-Sufu antag: 77.9*; NR5A2 inv ag: 53.4; NCOA1 inh: 27.4; SRC2 inh: 16.0; Gli-Sufu confirm: 82.5*; Gli cytotox: 31.5*; Wnt3a cs: 45.6*; Gal4-VP16 ctr: 1.2; NR2F2 inh conf: 38.4*

How did Cc1ccc(NC(=O)c2cc(C)n(-c3cccc(C)c3)c2C)cc1 do in these assays?
NCOA3 inh: 14.0; NR2F2 inh: 37.8*; Gli-Sufu antag: 77.3*; NR5A2 inv ag: 30.4; NCOA1 inh: 22.2; SRC2 inh: 13.4; Gli-Sufu confirm: 86.1*; Gli cytotox: 66.8*; Wnt3a cs: 89.2*; Gal4-VP16 ctr: -98.4; NR2F2 inh conf: 37.6*

Results for COC(=O)Cc1ccc(NC(=O)c2ccc(C(C)(C)C)cc2)cc1 ?
NCOA3 inh: 60.9; NR2F2 inh: 94.7*; Gli-Sufu antag: 72.2*; NR5A2 inv ag: 62.9; NCOA1 inh: 53.9; SRC2 inh: 83.2*; Gli-Sufu confirm: 76.8*; Gli cytotox: 45.5*; Wnt3a cs: 102.3*; Gal4-VP16 ctr: 83.1*; NR2F2 inh conf: 93.5*

Results for O=C1c2cccc([N+](=O)[O-])c2C(=O)N1c1c[nH]c(=O)[nH]c1=O ?
NCOA3 inh: 13.0; NR2F2 inh: -14.9; Gli-Sufu antag: -18.7; NR5A2 inv ag: 1.3; NCOA1 inh: 6.6; SRC2 inh: -1.9

Results for Cc1nn(C(C)(C)C)c(C)c1/C=N/OC(=O)Nc1ccc(Cl)c(Cl)c1 ?
NCOA3 inh: 79.0*; NR2F2 inh: 68.8*; Gli-Sufu antag: 87.9*; NR5A2 inv ag: 24.6; NCOA1 inh: 60.0; SRC2 inh: 70.2*; Gli-Sufu confirm: 88.8*; Gli cytotox: -7.8; Wnt3a cs: 102.8*; Gal4-VP16 ctr: 48.7*; NR2F2 inh conf: 84.2*

What do the screens show for `Cc1nc2ccccc2c2c1CC(C(C)(Cl)Br)O2` (stereo not drawn)?
NCOA3 inh: 22.5; NR2F2 inh: 54.0*; Gli-Sufu antag: 55.4*; NR5A2 inv ag: 23.9; NCOA1 inh: 17.4; SRC2 inh: 35.5; Gli-Sufu confirm: 58.4*; Gli cytotox: 22.3; Wnt3a cs: 7.1; Gal4-VP16 ctr: 6.1; NR2F2 inh conf: 56.4*

How did O=C(NCc1ccccc1)[C@H]1CCCN1C(=O)[C@H]1CCCN1C(=O)N1CCCCC1 do in these assays?
NR2F2 inh: 3.0; SRC2 inh: -6.3
